Five compounds from PubChem BioAssay can be followed below.

Active and inactive are the calls of the source. Unless noted, no rule for the calls is given here.

A short description of experiment [1]: compounds binding Alexa647 anti-His antibody – biochemical, small-molecule microarray, 635 nm fluorescence, artefact control for SMM control protein annotation, primary screen (AID 1128).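 Also: score merges feature fluorescence with signal-to-noise for each printed compound spot.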 To be noted: higher = more signal.
Experiment [2] has as its system Human papillomavirus type 1a E7 protein (residues 1-88). As to the kind of experiment: HPV1a E7 small-molecule binders, primary screen, biochemical, small-molecule microarray, residues 1-88, 635 nm (AID 1129). The settings on record: small-molecule microarray binding, fluorescence 635 nm; higher = more signal.
The target in experiment [3] is Focal adhesion kinase 1 (Homo sapiens) (UniProt Q05397). As to the kind of experiment: PTK2 protein binding on printed compound slides – biochemical, small-molecule microarray, 635/667 nm fluorescence, BSA, DTT, primary screen (AID 1130).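 Also: composite of spot emission at 667 nm and signal to noise over triplicate slides.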 The settings on record: 635 nm fluorescence, higher = more signal.
Focal adhesion kinase 1 (Homo sapiens), sequence (Q05397 whole entry, looked up): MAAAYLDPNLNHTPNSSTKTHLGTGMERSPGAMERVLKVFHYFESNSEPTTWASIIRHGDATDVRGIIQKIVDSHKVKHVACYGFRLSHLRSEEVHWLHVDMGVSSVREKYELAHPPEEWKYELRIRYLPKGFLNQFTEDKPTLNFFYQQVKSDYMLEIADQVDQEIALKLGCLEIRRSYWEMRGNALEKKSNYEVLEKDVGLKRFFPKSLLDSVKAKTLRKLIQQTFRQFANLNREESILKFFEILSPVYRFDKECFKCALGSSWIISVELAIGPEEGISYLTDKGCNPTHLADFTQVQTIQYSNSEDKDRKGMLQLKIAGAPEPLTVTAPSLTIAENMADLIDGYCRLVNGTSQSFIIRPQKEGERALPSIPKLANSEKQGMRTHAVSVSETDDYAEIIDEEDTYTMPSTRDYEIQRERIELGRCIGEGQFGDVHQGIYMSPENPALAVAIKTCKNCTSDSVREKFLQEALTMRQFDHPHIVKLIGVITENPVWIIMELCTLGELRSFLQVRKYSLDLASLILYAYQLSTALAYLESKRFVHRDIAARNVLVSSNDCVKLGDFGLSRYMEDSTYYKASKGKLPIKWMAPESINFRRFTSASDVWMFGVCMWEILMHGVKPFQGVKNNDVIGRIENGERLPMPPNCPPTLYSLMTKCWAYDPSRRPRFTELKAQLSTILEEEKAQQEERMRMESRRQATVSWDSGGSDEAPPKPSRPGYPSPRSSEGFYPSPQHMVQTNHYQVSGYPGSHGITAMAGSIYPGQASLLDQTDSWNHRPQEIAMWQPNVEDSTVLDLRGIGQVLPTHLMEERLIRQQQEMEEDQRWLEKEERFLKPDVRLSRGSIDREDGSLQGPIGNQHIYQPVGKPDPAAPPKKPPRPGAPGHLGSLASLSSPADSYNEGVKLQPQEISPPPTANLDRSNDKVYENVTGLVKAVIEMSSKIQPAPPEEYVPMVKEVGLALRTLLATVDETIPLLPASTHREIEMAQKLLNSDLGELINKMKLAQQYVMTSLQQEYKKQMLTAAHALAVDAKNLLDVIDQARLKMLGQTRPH
For experiment [4], the system named is Fibrinogen (Alexa647-labelled). Nature of the experiment: Alexa647-fibrinogen binding to printed small molecules – biochemical, small-molecule microarray, 635/667 nm fluorescence, artefact control for SMM control-protein annotation, profiling panel (AID 1131).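 Also: z-score merges 667 nm fluorescence with per-spot signal-to-noise over triplicate slides.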 The settings on record: fibrinogen-A647 binding fluorescence, higher = more signal.
The target in experiment [5] is Follistatin (Homo sapiens) (UniProt P19883). As to the kind of experiment: FST protein binding to printed compounds – biochemical, small-molecule microarray, 635/667 nm fluorescence, primary screen (AID 1132). The settings on record: 635 nm fluorescence, higher = more signal.
Follistatin (Homo sapiens), sequence (P19883 whole entry, looked up): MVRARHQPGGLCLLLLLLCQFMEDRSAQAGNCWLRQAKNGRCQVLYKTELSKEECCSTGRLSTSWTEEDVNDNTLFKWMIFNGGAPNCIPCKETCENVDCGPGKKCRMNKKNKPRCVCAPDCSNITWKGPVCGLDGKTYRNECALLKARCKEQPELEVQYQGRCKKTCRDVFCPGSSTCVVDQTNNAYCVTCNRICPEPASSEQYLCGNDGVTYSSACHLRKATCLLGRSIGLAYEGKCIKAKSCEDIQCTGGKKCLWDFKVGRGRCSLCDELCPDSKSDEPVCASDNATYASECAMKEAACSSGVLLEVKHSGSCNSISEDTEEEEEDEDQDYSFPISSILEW
In experiment [6] the target is Fibroblast growth factor 2 (Homo sapiens) (UniProt P09038). As to the kind of experiment: basic fibroblast growth factor binding to printed compounds – biochemical, small-molecule microarray, 635/667 nm fluorescence, primary screen (AID 1133). To be noted: FGF2, fluorescence 635/667, higher = more signal.
Fibroblast growth factor 2 (Homo sapiens), sequence (P09038 whole entry, looked up): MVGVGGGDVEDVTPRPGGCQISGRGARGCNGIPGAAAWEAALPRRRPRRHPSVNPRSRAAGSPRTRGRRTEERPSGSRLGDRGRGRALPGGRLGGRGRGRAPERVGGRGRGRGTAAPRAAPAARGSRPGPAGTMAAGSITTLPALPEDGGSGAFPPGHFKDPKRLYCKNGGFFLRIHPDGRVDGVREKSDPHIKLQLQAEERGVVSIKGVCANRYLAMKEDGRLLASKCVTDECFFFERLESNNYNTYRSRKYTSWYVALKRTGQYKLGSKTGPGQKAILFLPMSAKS
Experiment [7] can be described thus: JC-1 mitochondrial potential readout, lung cancer cells – cell-based, A549, JC-1 fluorescence, basal, 24 h, 100 nL, profiling panel (AID 1138).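 Also: A549 lung adenocarcinoma cells under basal conditions with no added stimulus; test concentration not given here.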 To be noted: higher = more signal.
Another experiment concerns Lefty1. Nature of the experiment: Lefty1 protein binding to printed compounds – biochemical, small-molecule microarray, 635/667 nm fluorescence, primary screen (AID 1139). To be noted: fluorescence 635/667, higher = more signal.
Experiment [8] deals with wheat germ agglutinin (Triticum aestivum), Alexa647-labelled. As to the kind of experiment: Alexa647-WGA lectin binding to printed small molecules – biochemical, small-molecule microarray, 635/667 nm fluorescence, artefact control for SMM control-protein annotation, profiling panel (AID 1140).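 Also: score merges 667 nm feature emission with signal to noise over triplicate slides.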 To be noted: WGA-A647 binding, 635 nm fluorescence, higher = more signal.
Experiment [9] has as its target Luciferin 4-monooxygenase (Photinus pyralis) (UniProt P08659). As to the kind of experiment: inhibition of purified Photinus pyralis luciferase – biochemical, luminescence, purified enzyme, 2006 set, primary screen (AID 1141).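 Also: cell-free assay with purified firefly luciferase at 100 ng per well in PBS; test concentration not given here.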 To be noted: purified firefly luciferase, SteadyGlo luminescence, 30 min; higher = more signal, called active from +8 up or from −8 down.
Experiment [10] has as its system Wnt5a (protein binding on small-molecule microarray). Nature of the experiment: small molecules binding Wnt5a protein – biophysical, small-molecule microarray, 635/667 nm fluorescence, primary screen (AID 1142).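 Also: fluorescence read at 667 nm with signal to noise per printed feature.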 To be noted: 635 nm fluorescence, higher = more signal.
Experiment [11] is described as follows: ATP-based viability of Huh7 replicon cells – cell-based, CellTiter-Glo luminescence, basal, 48 h, cytotoxicity control for HCV replication inhibitor project, primary screen (AID 1143).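 Also: Huh7 hepatoma cells carrying a hepatitis C replication reporter with no stimulus; test concentration not given here.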 The settings on record: higher = more signal, called active from +8 up or from −8 down.
A short description of experiment [12]: Pseudomonas biofilm growth suppression – PAO1 strain, BacTiter-Glo luminescence, LB-PBS, primary screen (AID 1144). To be noted: P. aeruginosa PAO1 biofilm, 12 h, higher = more signal.
Experiment [13] can be described thus: basal CRE-LacZ reporter activity in PC12 – cell-based, unstimulated, primary screen (AID 1145). The settings on record: no forskolin, luminescence, 4.5 h, higher = more signal, called active from +8 up or from −8 down.
Experiment [14] is described as follows: forskolin-driven CRE-LacZ activity in PC12 – cell-based, CRE-LacZ reporter, forskolin-stimulated, primary screen (AID 1146).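 Also: PC12 cells with 6xCRE LacZ reporter stimulated by forskolin 10 µM; beta-galactosidase reporter signal reflecting CREB driven transcription.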 To be noted: luminescence, 4.5 h, higher = more signal, called active from +8 up or from −8 down.
For experiment [15], the target named is Streptavidin (Streptomyces avidinii) (UniProt P22629). Nature of the experiment: compounds binding control protein streptavidin – biophysical, small-molecule microarray, 635/667 nm fluorescence, artefact control for SMM compound annotation, primary screen (AID 1147).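 Also: signal reflects streptavidin binding to arrayed compounds as a control protein.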 To be noted: higher = more signal.
Streptavidin (Streptomyces avidinii), sequence (P22629 whole entry, looked up): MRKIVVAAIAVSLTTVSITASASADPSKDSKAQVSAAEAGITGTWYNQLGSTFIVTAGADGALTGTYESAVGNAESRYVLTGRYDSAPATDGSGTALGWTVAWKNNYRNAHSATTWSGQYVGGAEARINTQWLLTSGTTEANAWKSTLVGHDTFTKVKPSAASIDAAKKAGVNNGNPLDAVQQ
Experiment [16] can be described thus: probe aInhba binding on compound microarray – biochemical, small-molecule microarray, 635/667 nm fluorescence, primary screen (AID 1148).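 Also: score merges 667nm spot fluorescence with signal-to-noise for antibody binding to printed compounds.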 To be noted: higher = more signal.
In experiment [17] the target is Torsin-1A (Homo sapiens) (UniProt O14656). As to the kind of experiment: TOR1A wild-type binding on microarray – cell lysate, small-molecule microarray, lysate, 635/667 nm, primary screen (AID 1149). To be noted: COS7 hTOR1A-WT lysate, 635 nm fluorescence, higher = more signal.
Torsin-1A (Homo sapiens), sequence (O14656 whole entry, looked up): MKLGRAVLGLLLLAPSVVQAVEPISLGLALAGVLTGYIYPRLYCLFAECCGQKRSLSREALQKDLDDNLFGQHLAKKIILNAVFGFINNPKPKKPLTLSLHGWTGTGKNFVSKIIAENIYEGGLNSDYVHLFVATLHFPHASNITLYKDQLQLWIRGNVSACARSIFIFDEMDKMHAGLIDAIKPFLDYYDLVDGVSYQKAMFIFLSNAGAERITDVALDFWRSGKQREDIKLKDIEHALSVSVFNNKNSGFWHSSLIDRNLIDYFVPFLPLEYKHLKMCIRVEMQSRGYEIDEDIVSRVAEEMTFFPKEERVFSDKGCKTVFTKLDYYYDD
Experiment [18] shares this target. Nature of the experiment: torsin A mutant lysate binding on microarrays – cell lysate, small-molecule microarray, COS7 lysate, 635/667 nm fluorescence, primary screen (AID 1150).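 Also: score pools 667 nm emission and signal to noise measuring lysate protein binding.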 To be noted: COS7 hTOR1A mutant lysate, 635 nm fluorescence, higher = more signal.
Experiment [19] concerns Sonic hedgehog protein (Shh). As to the kind of experiment: Sonic hedgehog microarray binding compounds – biochemical, small-molecule microarray, 635/667 nm fluorescence, primary screen (AID 1151).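 Also: Shh protein binding to compounds spotted on small-molecule microarray slides; score combines spot fluorescence intensity with signal-to-noise across triplicate slides.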 To be noted: 635 nm fluorescence, higher = more signal.

Luciferin 4-monooxygenase (Photinus pyralis), sequence (P08659 whole entry, looked up): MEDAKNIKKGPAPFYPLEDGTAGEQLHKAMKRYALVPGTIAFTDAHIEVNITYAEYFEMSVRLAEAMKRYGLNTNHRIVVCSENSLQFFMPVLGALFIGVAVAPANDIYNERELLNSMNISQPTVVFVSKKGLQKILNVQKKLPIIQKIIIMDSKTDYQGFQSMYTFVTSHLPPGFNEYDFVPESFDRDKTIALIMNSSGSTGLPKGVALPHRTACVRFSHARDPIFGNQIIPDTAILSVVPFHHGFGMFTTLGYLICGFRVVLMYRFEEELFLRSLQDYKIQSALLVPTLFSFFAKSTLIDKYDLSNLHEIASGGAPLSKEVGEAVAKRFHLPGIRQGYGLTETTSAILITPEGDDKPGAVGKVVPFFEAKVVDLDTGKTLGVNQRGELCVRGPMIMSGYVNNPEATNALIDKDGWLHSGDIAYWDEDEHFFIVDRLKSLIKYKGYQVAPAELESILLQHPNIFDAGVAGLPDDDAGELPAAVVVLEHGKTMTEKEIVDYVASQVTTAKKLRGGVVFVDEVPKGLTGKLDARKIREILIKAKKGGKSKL

As to `CCOC(=O)[C@H]1C[C@H]2O[C@@]23C[C@H]1C(=O)N1CCCC1[C@@H]3O[Si](C)(C)C(C)(C)C` (stereo not given in full), the composite z-score in experiment [1] is -0.288; in experiment [2], -0.311; in experiment [3] it was -0.349; in experiment [4], -0.466; in experiment [5] it was -0.068; in [6] it was -0.0656. The composite z-score with Lefty1 is 0.225; in [8], -0.339; in experiment [10], -0.489; in experiment [15], -0.266; in experiment [16], -0.245; in the experiment with Torsin-1A (Homo sapiens) [17], -0.235. In addition, the values for the composite z-score (with Torsin-1A (Homo sapiens) [18]; in experiment [19]) were -0.178 and 1.1, respectively. The z-score in experiment [7] is -0.341; in experiment [9], 0.261 (inactive); in [11], -2.14 (inactive); in experiment [12] it was 0.209 (inactive); in [13] it was -1.59 (inactive); in experiment [14] it was -0.852 (inactive).
`COCCCNC(=O)[C@@]1(CCC(=O)OC(C)(C)C)N=C(c2ccc(OCCCO)cc2)O[C@H]1c1ccccc1CN=[N+]=[N-]`: the composite z-score in [1] was determined as 3.15; in experiment [2], 1.04; in experiment [3] it was 1.02; in [4], 1.01; in [5], 1.39; in [6], 1.28. Further, the composite z-score was -0.34 in the experiment on Lefty1; 1.2 in experiment [8]; 1.01 in experiment [10]; 1.01 in [15]; 0.329 in [16]; 1.23 with Torsin-1A (Homo sapiens) [17]. Further, the composite z-score with Torsin-1A (Homo sapiens) [18] stood at 1.51; in [19], 0.103. In addition, the z-score is -0.49 in experiment [7]; -1.05 (inactive) in [9]; -0.0523 (inactive) in experiment [11]; 0.0993 (inactive) in experiment [12]; -0.538 (inactive) in [13]; 0.286 (inactive) in [14].
Consider `COc1ccc([Si](C)(C)[C@H]2[C@H](CC(=O)N(CCO)Cc3ccccc3)O[C@@]3(C(=O)N(Cc4cccc(N5CCC5=O)c4)c4ccccc43)[C@@H]2C)cc1`, for which the composite z-score in experiment [1] came out at 2.18; in experiment [2], 1.03; in [3], 0.222; in experiment [4], 0.279; in experiment [5], 1.12; in experiment [6] it was 1.68. Besides, the composite z-score in the experiment on Lefty1 was 1.33; in experiment [8], 0.767; in experiment [10] it was 0.526; in experiment [15], 0.0587; in experiment [16], -0.0221; with Torsin-1A (Homo sapiens) [17], 0.795. In addition, the composite z-score is 0.278 with Torsin-1A (Homo sapiens) [18] and 2.05 in experiment [19]. Besides, the z-score in experiment [7] was -0.166; in experiment [9], 0.272 (inactive); in experiment [11], -6.85 (inactive); in experiment [12], -0.216 (inactive); in experiment [13], 0.469 (inactive); in experiment [14], -0.854 (inactive).
As for `O=C1OCCC=C[C@H]2OC34C=CCN(Cc5ccccc5)C(=O)[C@H]3N(CCCO)C(=O)[C@@H]4C12` (stereo not given in full), the composite z-score in [1] was 1.76; in experiment [2], -1.17; in [3] it was -0.0769; in [4] it was -0.887; in experiment [5], -0.145; in experiment [6], -0.349. For the same compound, the composite z-score was 0.181 in the experiment with Lefty1; -0.194 in experiment [8]; -0.419 in [10]; -0.399 in experiment [15]; -0.128 in [16]; -0.8 with Torsin-1A (Homo sapiens) [17]. The composite z-score with Torsin-1A (Homo sapiens) [18] is -0.586; in experiment [19] it was -0.174. Also, the z-score was -0.778 in [7]; 0.0952 (inactive) in experiment [9]; -3.89 (inactive) in experiment [11]; -2.36 (inactive) in experiment [12]; -1.31 (inactive) in experiment [13]; -1.18 (inactive) in [14].
Regarding `CCOC(=O)C[C@H]1[C@H](OC(=O)c2ccccc2-c2ccccc2)[C@@H](NC(=O)Cc2ccc(OC)cc2)c2cc(OCCCO)ccc2N1C(=O)c1ccccc1`, the composite z-score was -0.269 in experiment [1]; -0.371 in experiment [2]; 0.145 in experiment [3]; -0.449 in [4]; 0.23 in experiment [5]; -0.443 in experiment [6]. Moreover, the composite z-score in the experiment with Lefty1 was 0.189; in [8], -0.0397; in experiment [10] it was 0.222; in experiment [15], -0.105; in [16] it was -0.287; in the experiment with Torsin-1A (Homo sapiens) [17], -0.259. Further, the composite z-score with Torsin-1A (Homo sapiens) [18] is 0.405; in experiment [19] it was -0.127. Also, the z-score was 0.362 in [7]; 0.474 (inactive) in experiment [9]; -0.0369 (inactive) in experiment [11]; 0.817 (inactive) in [12]; 4.57 (inactive) in experiment [13]; 2.83 (inactive) in [14].
